# In PMC7819943, “Rice protein-binding microarrays: a tool to detect cis-acting elements near promoter regions in rice”:
# The full ranking holds about 68,000 sequences; the median of “fluorescence intensity (a.u.)” is about 9,100, and the highest 2% start at about 16,000. The sample holds the highest values, similar sequences and a random draw of the others, so the mix is not that of the screen.
# Target: OsWRKY34 (Oryza sativa, UniProt Q0JBA9 1-250)
# Experiment: protein-binding microarray (RPBM); PBS, 2% BSA, 51.3 ng/ul salmon testes DNA, 50 uM zinc acetate, 200 nM TF, 25 C, 1 h; high values mean tight binding
# Settings: protein: recombinant; tags: N-terminal polyhistidine and DsRed monomer fusion (pET32a); label: CyDye5-dUTP incorporated in the synthesized complementary strand; 3' TTTTT single-stranded linker to array surface; dsDNA, one strand shown
# Summary of the method: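 The binding signal is fluorescence intensity per array feature (arbitrary units). Readings came from an Axon 4000B scanner after a washed, 2% BSA-blocked, double-stranded custom Agilent array had been incubated for 1 h at 25 °C with 200 nM protein and 50 µM zinc acetate. The protein was a Ni–NTA-purified transcription factor fused N-terminally to polyhistidine and DsRed, expressed in E. coli BL21-CodonPlus.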
# Chain of OsWRKY34 (Q0JBA9 entry or part of it): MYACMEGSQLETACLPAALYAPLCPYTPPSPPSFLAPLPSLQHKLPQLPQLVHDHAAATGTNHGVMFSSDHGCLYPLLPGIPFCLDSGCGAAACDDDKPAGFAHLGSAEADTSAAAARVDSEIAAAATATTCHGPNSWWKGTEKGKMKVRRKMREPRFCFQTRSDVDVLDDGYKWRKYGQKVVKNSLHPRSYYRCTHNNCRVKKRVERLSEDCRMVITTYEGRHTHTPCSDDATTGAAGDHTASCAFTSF
row,Sequence,binding signal
1,TGTACTGTAGGGGTGGGATTGTGATTGGAAAATGAATGAACGGAGTCACCTAGTGCAG,18600 fluorescence intensity (a.u.)
2,GTTAGCTTCTACATTTCTCGTTTCTGCTGAAAATAGTGGACGGAGTCACCTAGTGCAG,9540 fluorescence intensity (a.u.)
3,TCTAGGTTCTGTTCTATTCGGTTCTAGGTTATCATATTTTCGGAGTCACCTAGTGCAG,12100 fluorescence intensity (a.u.)
4,ACATCAACACACCATCACTCGCACAAAACACACTAATAAACGGAGTCACCTAGTGCAG,8440 fluorescence intensity (a.u.)
5,GATTTGGTGGGTTATAATTTTATAGTAAGAGGGGATTTTACGGAGTCACCTAGTGCAG,16100 fluorescence intensity (a.u.)
6,GACTTTTCGGTTCTTAAGCTGACTTATAATTAGTCTAAACCGGAGTCACCTAGTGCAG,8630 fluorescence intensity (a.u.)
7,AAGGTATGGTTCTTCATTCTTGTCATTTTCTTTTGCAGCACGGAGTCACCTAGTGCAG,8220 fluorescence intensity (a.u.)
8,GGGGCGGAGATCTGGGAGGAGGAGGAGGAGGTGGTGGTGGCGGAGTCACCTAGTGCAG,14500 fluorescence intensity (a.u.)
9,ATATTGGTGGGCGCGGATTTTAATAGGTGGGCGGTGGATTCGGAGTCACCTAGTGCAG,8430 fluorescence intensity (a.u.)
10,CCTCCCTCACCGTCTTCCGCCTCGCCATCTCCAGCTCCGACGGAGTCACCTAGTGCAG,10100 fluorescence intensity (a.u.)
11,GATTTGTATTGGTTTTAATAGTAGGGGAATTTCTATACCTCGGAGTCACCTAGTGCAG,8140 fluorescence intensity (a.u.)
12,AACCCATTACATAGCTGCAAGAAACCCAATCTTTCTTTACCGGAGTCACCTAGTGCAG,8420 fluorescence intensity (a.u.)
13,CTCCTACTGCCTACCGCCGACGCAGAACTCCGTGGGTTACCGGAGTCACCTAGTGCAG,8210 fluorescence intensity (a.u.)
14,AGTTTTTTTTTCAGCTTTTTGGTTTCTTTTGCTGTTGTTTCGGAGTCACCTAGTGCAG,10300 fluorescence intensity (a.u.)
15,CTCTCTCTCTCTCTCTCTCTCTGCTGTTTTCTGTATCTGACGGAGTCACCTAGTGCAG,10100 fluorescence intensity (a.u.)
16,CTCGCTCACTCGGTCAGCTGCACACACACTGCACTTCGGCCGGAGTCACCTAGTGCAG,9820 fluorescence intensity (a.u.)
17,GCCTCCATCCACCTCGCCCATCCCTACACTCTACTACTCCCGGAGTCACCTAGTGCAG,8670 fluorescence intensity (a.u.)
18,GTGTGTTGGTTGTCACAGTACTGTGTGGTGGTGGTGGAAGCGGAGTCACCTAGTGCAG,9220 fluorescence intensity (a.u.)
19,GAGGGGAGGGAGAGGTCGGAGATGGTTACCGGTGGGGAAGCGGAGTCACCTAGTGCAG,12300 fluorescence intensity (a.u.)
20,AGGGTTTGTTTGTTTATTTGTTTGTTTGATCGGTGTGGGGCGGAGTCACCTAGTGCAG,13300 fluorescence intensity (a.u.)
21,GGCGGATTTCGGTTTCTTCGTGTGTTTGTTGGTTGCGTTGCGGAGTCACCTAGTGCAG,12700 fluorescence intensity (a.u.)

row,Sequence,binding signal
1,TTTTTGGCTGGTCAAATTTGGCTAGTGTGGGGAGGGTTTTCGGAGTCACCTAGTGCAG,23600 fluorescence intensity (a.u.)
2,CCGCACAATCCGCGCCGCCATCAGTTCGCTCTCGCCACCACGGAGTCACCTAGTGCAG,9020 fluorescence intensity (a.u.)
3,TGGTTGTGTTCTTGTTGGCTTATACCTTTTTTATGTTTTGCGGAGTCACCTAGTGCAG,9260 fluorescence intensity (a.u.)
4,TTGTGGGAGGAGGGGATGGAATGATGATGACTCTGTTTTTCGGAGTCACCTAGTGCAG,8200 fluorescence intensity (a.u.)
5,TTTGTTTCTTGTTCTAGAGGGTTTCCTAAGGTGTTTAGGACGGAGTCACCTAGTGCAG,9940 fluorescence intensity (a.u.)
6,AATGTTTGACACCGTTGACTTTTTAACACATGTTTGACCGCGGAGTCACCTAGTGCAG,39300 fluorescence intensity (a.u.)
7,TCCACAACTGATTTTATTCCGACTTGTTTTTTTTTCTTTTCGGAGTCACCTAGTGCAG,10800 fluorescence intensity (a.u.)
8,CTCCGCCGTCGCGTCCCCGCCGCCGCCGCCCGCCTTCCCCCGGAGTCACCTAGTGCAG,9960 fluorescence intensity (a.u.)
9,ACGTGTCGTTGACTTTTTATCACACGTTTAGCCATTCGTCCGGAGTCACCTAGTGCAG,30200 fluorescence intensity (a.u.)
10,CTACTATTGCGTTGTTTTATTTTGGCCAGTTTATTTCAAACGGAGTCACCTAGTGCAG,13400 fluorescence intensity (a.u.)
11,CCCGCAGATTGGATTGGATTGGGTTGGATTGGATTGGATGCGGAGTCACCTAGTGCAG,10300 fluorescence intensity (a.u.)
12,TTGACCTGCTAGCCTTTTTTTTTTCGCAAATCTATTCCTGCGGAGTCACCTAGTGCAG,8440 fluorescence intensity (a.u.)
13,GGCCACGCCCGCCTCCGCGATCGTCCTCGCCGGCGACTGCCGGAGTCACCTAGTGCAG,8410 fluorescence intensity (a.u.)
14,CGTCTTTTCTCCTTGTCTTGCTAGCCATATCAACGGAAGGCGGAGTCACCTAGTGCAG,8080 fluorescence intensity (a.u.)
15,GCGCAAACGCTCGAATTTTTGGTTTTGATCCATATGCATACGGAGTCACCTAGTGCAG,8580 fluorescence intensity (a.u.)
16,CCATCATCTCTCGATCCATCTCCAGCAAGTTACCTATAAACGGAGTCACCTAGTGCAG,9580 fluorescence intensity (a.u.)
17,ACGCGCGGCCTAGTTGTGTGTGGGTGTGTGAGGTGAGGGGCGGAGTCACCTAGTGCAG,11000 fluorescence intensity (a.u.)
18,TTCTATGTTGTGGTTCTGTGTTTTACACTTCAGTTTTGTTCGGAGTCACCTAGTGCAG,8030 fluorescence intensity (a.u.)
19,GGTGGTTTGAATTTGGTGTGGCGTTTTTCTTGGGCAGGGGCGGAGTCACCTAGTGCAG,21500 fluorescence intensity (a.u.)
20,GGGATTGGATTGGGTTGGGTTGGATTGGAGAGAGAGAATGCGGAGTCACCTAGTGCAG,31400 fluorescence intensity (a.u.)
21,AAAAAATACTATCTATGTACCCCTCCGTTTCTTTTTATTTCGGAGTCACCTAGTGCAG,8890 fluorescence intensity (a.u.)

row,Sequence,binding signal
1,TCCTTGTATGAATCCATTGCCTTGCTTCTGCTTGCCCATTCGGAGTCACCTAGTGCAG,8530 fluorescence intensity (a.u.)
2,AGCTTTCACCTCATTAAGACCGGTATCTGTTGAGACTTGACGGAGTCACCTAGTGCAG,8860 fluorescence intensity (a.u.)
3,ATGAACTTAGTTGTTTTTTTTTGGGTTTTACTTGCATAATCGGAGTCACCTAGTGCAG,8220 fluorescence intensity (a.u.)
4,CCCGCTTCTTCCCCGCTGCTTGAATCAGTCGTATCCTCACCGGAGTCACCTAGTGCAG,11400 fluorescence intensity (a.u.)
5,CGAGACCGACTGATGCTACAACTTCTGTCCTTGCTCCGGCCGGAGTCACCTAGTGCAG,8620 fluorescence intensity (a.u.)
6,ATTCCGGTCATTTACGCGCTTTTAGCTTTGCCCTTCATTTCGGAGTCACCTAGTGCAG,17200 fluorescence intensity (a.u.)
7,CCCCGGAAGGGGCGGGGAGGGGAGGGCGGCAGCGGCGCCGCGGAGTCACCTAGTGCAG,18500 fluorescence intensity (a.u.)
8,GTTTGAGGGTTTTTTGTTGGTTTAGAATCATCTTTTTCTTCGGAGTCACCTAGTGCAG,9210 fluorescence intensity (a.u.)
9,TTCGTTGACCAAGTTTAATTCAAATTCAATTCAATTTTAACGGAGTCACCTAGTGCAG,9760 fluorescence intensity (a.u.)
10,GGGGAGGTTGCTGCTGCTGCTGGGCGGGTGGGCGGAGGGGCGGAGTCACCTAGTGCAG,28100 fluorescence intensity (a.u.)
11,CTAATTAGTACTGCAATTTTGGGTCCTTGGGTTGTTAGAACGGAGTCACCTAGTGCAG,16900 fluorescence intensity (a.u.)
12,GATCCGACTCCTACTTCTAACGTAGATTTTCGGCCTTTATCGGAGTCACCTAGTGCAG,8370 fluorescence intensity (a.u.)
13,ATTTTAGGGGAGGGTTTTACTTAGCAACTTTCATCTTATTCGGAGTCACCTAGTGCAG,15800 fluorescence intensity (a.u.)
14,ACACCGCACCGCCGCAATCGTTGGCACAAGCTACAACCCTCGGAGTCACCTAGTGCAG,8540 fluorescence intensity (a.u.)
15,GTTGCAAAAGAGGCCTCTGACATGGTTCTTGCTGATGACACGGAGTCACCTAGTGCAG,8450 fluorescence intensity (a.u.)
16,TCACGTTCAACGTTTGACTGTTCGTCTTATTTAAAATTTTCGGAGTCACCTAGTGCAG,8400 fluorescence intensity (a.u.)
17,CCATTCTTTCATCTCGCTTCACCTCATCGCCATTGCCATCCGGAGTCACCTAGTGCAG,8810 fluorescence intensity (a.u.)
18,GCGTTACATACATCCTTATTATGTTGTTCATGTTTATAAACGGAGTCACCTAGTGCAG,8240 fluorescence intensity (a.u.)
19,ACGTTGTTTGTGTCACGCTTCTCAAATCCCTTGGTGTTCTCGGAGTCACCTAGTGCAG,11700 fluorescence intensity (a.u.)
20,ACTATTGACTTTTTTTCTATGTTAGACCATTCATTTTATTCGGAGTCACCTAGTGCAG,12300 fluorescence intensity (a.u.)
21,AATTAGTTCCTGGACTTTGTGTATTACTAGTACTACTCCACGGAGTCACCTAGTGCAG,8570 fluorescence intensity (a.u.)
